Test results taken from PubChem BioAssay (NCATS).
Records with an inconclusive call do not appear. The source made the active and inactive calls. Calls come from the whole dose curve; as a rule, active = well fitted inhibition curve with a large enough effect; inconclusive = small, poorly fitted or top-dose-only effect; inactive = flat fitted curve, though single readings scatter.

system: CRL-7250; assay: qHTS assay to identify novel small-molecules to repurpose for Merkel cell carcinoma treatment (AID 1296009); conditions: MCC and control cell lines, CellTiter-Glo viability, 72 h; at 44.8 µM (top of the series) unless noted; note: nearly all actives have a fitted effect of over 60% in size
Excerpt: MCC is a rare and aggressive neuroendocrine skin cancer with limited treatment options. Approximately 80% of MCCs have the Merkel cell polyomavirus (MCPyV) DNA integrated into the host genome (virus-positive: VP-MCC) and viral oncogenes drive oncogenesis. The remaining MCCs are virus-negative (VN-MCC) and are caused by UV mutagenesis. To identify novel treatments for VP-MCC and/or VN-MCC we screened three VP-MCC cell lines (WAGA, MKL-1, MKL-2), three VN-MCC cell lines (MCC-13, MCC-26, UISO), and four immortalized, non-transformed control cell lines (HaCaT, HEK293T, CRL7250, NIH-3T3) against ~2,400 compounds in the NCGC Pharmaceutical Collection (NPC) and ~1,900 compounds in the Mechanism Interrogation PlatE (MiPE). Using cell viability as a readout (CellTiter-Glo assay) we found both overlapping and distinct drugs that can be repurposed for the treatment of VP-MCC and VN-MCC.
A high-throughput screen was conducted in 1536-well white flat bottom plates (Corning) on a Kalypsys robotic system. Cell lines WAGA, MKL-1, MKL-2, MCC-13, MCC-26, UISO, HaCaT, HEK293T, CRL7250, and NIH-3T3 were screened against 2 small molecule annotated drug libraries NPC and MIPE in dose response (8 and 11 pt. respectively) measuring cell viability after 72 hours of incubation. […] A 1,536 pintool (Kalypsys) was used to transfer 23 nL of compound in DMSO to the 1,536-well assay plates. After 72 hr incubation at 37 degree celsius, 2.5 uL of CellTiter-Glo (Promega) was dispensed into each well using a BiorapTR. Plates were incubated at room temperature for 10 min, transferred to a ViewLux (PerkinElmer) and the luminescence was recorded using an exposure time of 2 seconds. Relative luminescence units (RLUs) were normalized to in-plate controls (no cells as a positive (cytotoxicity) control, DMSO as negative control) and the normalized data was processed using NCATS in-house software.

**Q.** How did the outcome turn out when `C[C@]12CCC(=O)C=C1[C@@H]1C[C@@H]1[C@H]1[C@@H]3[C@@H]4C[C@@H]4[C@@]4(CCC(=O)O4)[C@@]3(C)CC[C@@H]12` was run?
**A.** inactive

**Q.** How did the outcome turn out when `CCCCCCCCCCCCCCCCC(C(=O)O)C(O)(CC(=O)O)C(=O)O` (stereo not given) was run?
**A.** inactive

**Q.** With `CN(C)C(=O)Oc1cccc([N+](C)(C)C)c1` as the compound, how does the outcome read?
**A.** inactive

**Q.** Which outcome does the source give for `CN1CCC(OC(c2ccccc2)c2ccccc2)CC1` here?
**A.** inactive

**Q.** `C[C@@H]1CC[C@@]2(OC1)O[C@H]1C[C@H]3[C@@H]4CC[C@H]5C[C@@H](O)CC[C@]5(C)[C@H]4CC(=O)[C@]3(C)[C@H]1[C@@H]2C` was tested. Which outcome did it give?
**A.** inactive [at 4.96 µM]

**Q.** Which outcome does the source give for `C=C1c2cccc(O)c2C(O)=C2C(=O)[C@]3(O)C(O)=C(C(N)=O)C(=O)[C@@H](N(C)C)[C@@H]3[C@@H](O)[C@H]12` here?
**A.** inactive

**Q.** Which outcome does the source give for `O=C(/C=C/c1ccccc1)NCCO` here?
**A.** inactive

**Q.** With `CC(C)NCC(O)COc1ccc(COCCOC(C)C)cc1` (stereo not given) as the compound, how does the outcome read?
**A.** inactive

**Q.** `Cc1cccc(C)c1NC(=O)C(C)N` (stereo not given) was tested. Which outcome did it give?
**A.** inactive

**Q.** `Cc1cc(C(C)(C)C)c(O)c(C)c1CC1=NCCN1` was tested. Which outcome did it give?
**A.** inactive

**Q.** For `CC(C)C(=O)OCc1cccc(OC(=O)[C@@H]2N3C(=O)[C@@H](NC(=O)Cc4ccccc4)[C@H]3SC2(C)C)c1`, which outcome is on record?
**A.** inactive

**Q.** Which outcome does the source give for `Cc1ccc(Cl)c(OCC(O)CNC(C)(C)C)c1` (stereo not given) here?
**A.** inactive

**Q.** `CC(=O)SC[C@@H](Cc1ccccc1)C(=O)NCC(=O)OCc1ccccc1` was tested. Which outcome did it give?
**A.** inactive

**Q.** How did the outcome turn out when `CN1[C@@H]2CC[C@H]1CC(OC(=O)c1c[nH]c3ccccc13)C2` (stereo not given in full) was run?
**A.** inactive

**Q.** With `O=C(NCC1CN(c2ccc(N3CCOCC3=O)cc2)C(=O)O1)c1ccc(Cl)s1` (stereo not given) as the compound, how does the outcome read?
**A.** inactive

**Q.** How did the outcome turn out when `C[N+]1(C)[C@@H]2CC[C@H]1CC(OC(=O)C(CO)c1ccccc1)C2` (stereo not given in full) was run?
**A.** inactive

**Q.** With `CCCOC(=O)c1ccc(N)cc1` as the compound, how does the outcome read?
**A.** inactive

**Q.** Which outcome does the source give for `ClCCCN1CCN(c2cccc(Cl)c2)CC1` here?
**A.** inactive

**Q.** How did the outcome turn out when `CCCCCCCCCCCCOS(=O)(=O)O` was run?
**A.** inactive

**Q.** With `CCn1cc(C(=O)O)c(=O)c2cc(F)c(N3CCN(C)CC3)cc21` as the compound, how does the outcome read?
**A.** inactive [at 17.4 µM]

**Q.** For `CN1CCOC(c2ccccc2)c2ccccc2C1` (stereo not given), which outcome is on record?
**A.** inactive

**Q.** `CCOc1ccccc1O[C@H](c1ccccc1)[C@H]1CNCCO1` was tested. Which outcome did it give?
**A.** inactive

**Q.** How did the outcome turn out when `Clc1ccc(C(Cn2ccnc2)OCc2c(Cl)cccc2Cl)c(Cl)c1` (stereo not given) was run?
**A.** inactive

**Q.** For `CC(=O)N1C[C@H](O)C[C@H]1C(=O)O`, which outcome is on record?
**A.** inactive

**Q.** `CCC(=O)O[C@]1(C(=O)SCF)[C@H](C)C[C@H]2[C@@H]3C[C@H](F)C4=CC(=O)C=C[C@]4(C)[C@@]3(F)[C@@H](O)C[C@@]21C` was tested. Which outcome did it give?
**A.** inactive

**Q.** For `CCCCN(CCCC)C(C(N)=O)c1ccc(OC)cc1` (stereo not given), which outcome is on record?
**A.** inactive

**Q.** For `CC1=CC(=O)c2ccccc2C1=O`, which outcome is on record?
**A.** inactive

**Q.** `CO[C@@H]1[C@@H](O[C@@H]2O[C@H](C)[C@@H](O[C@H]3C[C@@](C)(O)[C@@H](O)[C@H](C)O3)[C@H](N(C)C)[C@H]2O)[C@@H](CC=O)C[C@@H](C)[C@@H](O[C@@H]2CC[C@H](N(C)C)[C@@H](C)O2)/C=C/C=C/C[C@@H](C)OC(=O)C[C@H]1OC(C)=O` was tested. Which outcome did it give?
**A.** inactive

**Q.** With `C[C@]12CC[C@H]3[C@@H](CCC4=CC(=O)CC[C@@]43C)[C@@H]1CC[C@@H]2C(=O)O` as the compound, how does the outcome read?
**A.** inactive

**Q.** With `O=C(O)Cn1c(C(=O)Nc2nc(-c3ccccc3Cl)cs2)cc2ccccc21` as the compound, how does the outcome read?
**A.** inactive

**Q.** Which outcome does the source give for `COc1cc(N)c(Cl)cc1C(=O)NC1CCN(Cc2ccccc2)CC1` here?
**A.** inactive

**Q.** For `CC[N+](CC)(CC)CCOC(=O)C(C1CCCC1)C1CCCC1`, which outcome is on record?
**A.** inactive

**Q.** With `Cc1c(Cl)cccc1Nc1ccccc1C(=O)O` as the compound, how does the outcome read?
**A.** inactive

**Q.** With `Oc1ccc(O)cc1` as the compound, how does the outcome read?
**A.** inactive

**Q.** `O=C(OCC(COC(=O)c1cccnc1)(COC(=O)c1cccnc1)COC(=O)c1cccnc1)c1cccnc1` was tested. Which outcome did it give?
**A.** inactive

**Q.** `CC1(C)OC[C@@H](COC(=O)CCc2ccc(OC[C@@H](O)CNCCNC(=O)N3CCOCC3)cc2)O1` was tested. Which outcome did it give?
**A.** inactive

**Q.** `CC1CCc2cc(F)cc3c(=O)c(C(=O)O)cn1c23` (stereo not given) was tested. Which outcome did it give?
**A.** inactive

**Q.** How did the outcome turn out when `CC1(C)CO[C@@H](CC(=O)O)CN1` was run?
**A.** inactive

**Q.** For `CCN(CC)CC(=O)OCC(=O)[C@@]1(O)CC[C@H]2[C@@H]3CCC4=CC(=O)CC[C@]4(C)[C@H]3[C@@H](O)C[C@@]21C`, which outcome is on record?
**A.** inactive

**Q.** `CC(=O)OCC(=O)Nc1cc(C#N)cc(NC(=O)COC(C)=O)c1Cl` was tested. Which outcome did it give?
**A.** inactive
